# Assay results from PubChem BioAssay.
# Assay: DUSP6 inhibitors restoring Erk phosphorylation by chemical complementation, primary imaging in DUSP6-transfected HeLa (AID 609)
# Conditions: HeLa MKP-3 transfected, phospho-Erk imaging KS statistic; measured here: cell density z-score; at 10 µM; cells stimulated with TPA for 15 min
row,SMILES,z-score
1,CCN1CCc2c(C#N)c(N3CCCCC3)nc(N3CCOCC3)c2C1,0.15
2,CC(NC(=O)Nc1nnc(C(F)(F)F)s1)(C(F)(F)F)C(F)(F)F,-0.473
3,O=c1[nH]c2sc3c(c2c(=O)n1Cc1ccccc1)CCC3,0.896
4,CC1(C)Cc2c(C#N)c(OCC(=O)c3ccccc3)nc(-c3ccoc3)c2CO1,0.66
5,O=c1[nH]c2cnccc2n1-c1ccccc1,1.25
6,O=C(c1cc(N2CCCCC2)nc2ccccc12)N1CCOCC1,-1.1
7,CC(C)(C)NC(=O)/C=N/O,-0.0727
8,COc1cc(N2CCCC2)c(OC)cc1/C=c1/sc2nc3ccccc3n2c1=O,-1.29
9,COc1cccc(C(=O)OC2CCCN(C)C2)c1 (stereo not given),0.452
10,N#Cc1nc(-c2cccs2)oc1NCc1ccccc1Cl,-2.24
11,Cc1cc(=O)oc(C)c1C(=O)n1nc(C)c2c1C[C@@H]1[C@H]2C1(C)C,0.489
12,Brc1ccc2c(c1)CNc1c(ncnc1N1CCOCC1)O2,-1.15
13,CCOC(=O)NC1(C(F)(F)F)C(=O)NC(C)=C1C#N (stereo not given),-0.0977
14,COCc1n[nH]c(=S)n1-c1cccc2ccccc12,0.455
15,OC1(C2(O)CC(c3ccccc3)ON2)CCCCC1 (stereo not given),0.0893
16,CC(C)Cc1nc(N2CCN(C(=O)Cc3ccccc3)CC2)c(C#N)c2c1COC(C)(C)C2,-0.132
17,CCCCCNc1nc(N2CCCC2)c2c(c1C#N)CCN(C)C2,-0.626
18,O=c1c(-c2ccc(Cl)cc2)[n+]([O-])c2ccccc2n1O,0.0473
19,COc1ccccc1C1/C(=C(/O)c2ccc(OC(C)C)cc2)C(=O)C(=O)N1c1cc(C)on1 (stereo not given),1.18
20,Cc1ccc(CNc2oc(COc3ccccc3Cl)nc2C#N)cc1,-0.405

row,SMILES,z-score
1,COc1ccc(/C(O)=C2\C(=O)C(=O)N(CCN(C)C)C2c2cccc(OC)c2OC)cc1Cl (stereo not given),-0.541
2,CCC(=O)Nc1nc2ccccc2n1CCN(C)C,0.711
3,CCCC(C)n1[nH]c(=O)cc1N (stereo not given),1.2
4,CCN(CC)CCOC(=O)c1c(C)n(C)c2ccc(OC)cc12,0.791
5,CN(C)CCCn1c(NC(=O)C2CCCCC2)nc2ccccc21,0.036
6,COc1ccccc1NC(=O)CSc1nnc(-c2ccc(NC(C)=O)cc2)n1C,-0.0402
7,O=C(Nc1ccc(N2CCN(C(=O)c3ccccc3)CC2)c(Cl)c1)c1ccc(Br)o1,-0.73
8,Cc1nc2c(o1)CCc1ccccc1C2N1CCN(C)CC1 (stereo not given),0.777
9,CN(CCNC(=O)c1ccc(/C=N/O)nc1)Cc1ccccc1,-0.419
10,O=C1C=C(N2CCN(C3=CC(=O)CCC3)CC2)CCC1,-1.82
11,Nc1nc2n(n1)C(c1cccs1)CC(c1ccc(F)cc1)N2 (stereo not given),0.349
12,CC(=O)/C=C(\C)NCCNc1c(F)c(F)c(CO)c(F)c1F,0.666
13,CC1(C)Cc2nc3sc4c(N(CCO)CCO)ncnc4c3cc2CO1,-1.35
14,COC(=O)c1ccc(CN(C(C)=O)c2ccccc2)o1,0.183
15,O=C(c1ccc(=O)oc1)N1CCN(C(c2ccccc2)c2ccccc2)CC1,-0.99
16,Cc1ccc(-n2c(SCC(=O)NCc3ccco3)nc3nc4c(cc3c2=O)COC(C)(C)C4)cc1,0.611
17,Cc1cc(=O)[nH]c(COc2ccccc2)n1,0.188
18,N#Cc1nc(COc2ccccc2F)oc1NCCCn1ccnc1,-0.925
19,COC(=O)c1ccc(C2/C(=C(\O)c3ccc4c(c3)OCCO4)C(=O)C(=O)N2CCCN(C)C)cc1 (stereo not given),-1.2
20,COc1ccc(C(=O)c2oc3nc(C)cc(C)c3c2N)cc1,1.15
